Consider 25 compounds from PubChem BioAssay AID504850 (National Center for Advancing Translational Sciences (NCATS), 2011).

The campaign covered roughly 2,300 compounds. About 1,200 (52%) were called active. About 34% were inconclusive and are not listed. The set was probably picked from earlier hits. The list shows a part of the results. A number with no mark means an inactive call. Calls follow the shape of the dose curve; as a rule, active = well fitted inhibition curve with a large enough effect; inconclusive = small, poorly fitted or top-dose-only effect, or effect the other way; inactive = no such curve, though single readings can be large or run the other way.
% is scaled to controls: 0 for no effect and ±100 for the full control effect; potency is read from the fitted curve at half-maximal effect.

A short description of this assay: Confirmation screen for delayed death inhibitors of the malarial parasite plastid, 48 hour incubation. Also: nearly all actives have a fitted effect of over 65% in size. The settings on record: P. falciparum-infected erythrocytes, luciferase growth; series mostly up to 28.7 µM; activity change, negative = inhibition: at the top concentration. Put shortly:
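Single-generation (48 h, 37 C) exposure of integrated firefly luciferase-reporter P. falciparum in red cells, 0.1% parasitemia at 2% hematocrit, Albumax-supplemented RPMI. Falling luciferase signal marks parasite growth inhibition.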
`CN(CCCN1CCOCC1)C(=O)c1ccc2nc(Cc3cccc(Cl)c3)oc2c1`: the Potency was 14.1 µM (active).

For `N#Cc1ccc(Oc2ccc(-c3nc4ccccc4nc3-c3ccccc3)cc2)cc1C#N`, the Potency is 11.2 µM (active).

With `CCc1ccc(NC2=CC(=O)C(=O)c3ccccc32)cc1`, the Potency is 0.501 µM (active).

Regarding `Cc1ccc(-c2nc(CSc3nc4ccccc4c(=O)n3CCO)cs2)cc1`, the “activity change, negative = inhibition” value is -13.4%.

On to `CCn1cc(C(=O)O)c(=O)c2cc(F)c(N/N=C/c3ccccc3)cc21`, for which the Potency is 12.6 µM (active).

With `Cc1ccc(C(=O)NCCc2nnc3ccc(SCC(=O)NCc4ccc(F)cc4)nn23)cc1`, the Potency is 10 µM (active).

For the compound `O=C(NCc1cccnc1)/C(=C\c1ccc(-c2cccc(Cl)c2)o1)S(=O)(=O)c1ccccc1`, the Potency was 12.6 µM (active).

For `CCOC(=O)C1CCCCN1Cc1cccc(OCc2ccccc2)c1` (stereo not given), the Potency is 14.1 µM (active).

Consider `COc1cc(NCc2ccc3nc(N)nc(N)c3c2C)cc(OC)c1OC`, for which the Potency is 0.316 µM (active).

For `CC(=O)O[C@H]1C(=O)[C@@]2(C)[C@H]([C@H](OC(=O)c3ccccc3)[C@]3(O)C[C@H](OC(=O)[C@H](O)[C@@H](NC(=O)c4ccccc4)c4ccccc4)C(C)=C1C3(C)C)[C@]1(OC(C)=O)CO[C@@H]1C[C@@H]2O`, the Potency was 0.501 µM (active).

Consider `Cc1ccc(S(=O)(=O)N(Cc2ccccc2)c2ccccc2C(=O)Nc2ccccc2C(=O)NCc2ccco2)cc1`, for which the Potency was 2.51 µM (active).

Take `CCOc1ccccc1C(=O)NCC(=O)NCCc1ccc(S(N)(=O)=O)cc1`: the “activity change, negative = inhibition” value is -5.73%.

`CCOc1ccccc1NC(=O)c1cc(S(=O)(=O)NCc2ccco2)ccc1F`: the Potency was 12.6 µM (active).

Turning to `CCOC(=O)c1cc(-c2ccccc2)sc1NC(=O)C(C)OC(=O)c1cccnc1Cl` (stereo not given), the Potency was 11.2 µM (active).

`COc1cnc(-c2ccccn2)nc1Oc1ccc(C(C)(C)C)cc1`: the Potency was 4.47 µM (active).

On to `CC1(C)CC(=O)C=C(NC2=CC3OC(c4ccccc4)OCC3OC2=O)C1` (stereo not given), for which the “activity change, negative = inhibition” value was 6.44%.

As to `Cc1cc(C(=O)OC(C)C(=O)Nc2nc(-c3ccccc3)cs2)c(C)o1` (stereo not given), the “activity change, negative = inhibition” value was -23.8%.

Regarding `Fc1ccc2cnc(-c3ccccc3)c(-c3ccc(C(F)(F)F)cc3)c2c1`, the Potency is 15.8 µM (active).

As to `COc1cc(/C=N/NC(=S)Nc2cccc(S(=O)(=O)N(C)C)c2)cc(OC)c1O`, the “activity change, negative = inhibition” value is -5.26%.

Consider `O=C(CCN1CCN(c2ccc(F)cc2)CC1)Nc1ccccc1F`, for which the “activity change, negative = inhibition” value is -14.3%.

For the compound `CCCNC(=O)c1ccc(S(=O)(=O)c2ccc(OC)cc2)c([N+](=O)[O-])c1`, the Potency was 7.94 µM (active).

Regarding `O=S(=O)(c1cccs1)N1CCN(c2ccnc3cc(Cl)ccc23)CC1`, the Potency is 5.01 µM (active).

`CC(=O)OC[C@H]1O[C@@H](n2ncc(=O)[nH]c2=O)[C@H](OC(C)=O)[C@@H]1OC(C)=O`: the “activity change, negative = inhibition” value was -3.23%.

For the compound `Cc1ccc(-c2nnn(CC(=O)Nc3ccc4nn(-c5ccccc5)nc4c3)n2)o1`, the “activity change, negative = inhibition” value is -6.32%.

As to `CC1(CCc2ccc3c(c2)OCO3)NCCc2c1[nH]c1ccccc21` (stereo not given), the Potency is 8.91 µM (active).
